The full list was thinned out, with hits kept by preference.
DT40 TDP1 CPT = DT40-hTDP1 cell growth loss with CPT. chicken DT40 Tdp1-/-;hTDP1 cells + 20 nM CPT, ATP luminescence, 48 h. Potency, µM (series often up to 46.2 µM), for inactives: at the highest dose activity change, negative = growth inhibition, actives largely listed as inhibitors. 420,000 compounds, 12% hits. AID 686979; also: potency is read from the fitted curve at half-maximal effect; nearly all actives have a fitted effect of over 55% in size
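Chicken DT40 Tdp1-/- cells stably complemented with human TDP1 were seeded at 400 cells/well in medium containing 20 nM camptothecin, exposed to pin-transferred compounds, and grown at 37 °C for at least 48 hr. Viability was read as ATP luminescence.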
HT1080 IDH1KD tx = toxicity to HT-1080 IDH1 knockdown cells (counter line). HT-1080 IDH1 knockdown viability, ATP luminescence, 48 h. Potency, µM (series often up to 46.1 µM), for inactives: at the top dose activity, negative = toxicity, most hits filed as cytotoxic. 360,000 compounds, 2% hits. AID 686971;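 also: potency is read from the fitted curve at half-maximal effect; 0% = DMSO wells and -100% = cell-free medium wells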
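Luminescent ATP read-out (CellTiter-Glo, 10 min at room temperature) after 48 h compound exposure at 37 °C gave viability of IDH1-knockdown HT-1080 cells. Activity was normalised to DMSO and cell-free wells, then fitted as concentration-response curves.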
ALOX12 inh = blocks human arachidonate 12S-lipoxygenase; P18054; purified 12hLO, xylenol orange hydroperoxide absorbance; Potency, µM (doses to about 108 µM), for the others: top-dose activity change, negative = inhibition, actives largely listed as inhibitors; 580,000 compounds, 1.1% hits; AID 1671190; also: potency is read from the fitted curve at half-maximal effect
Target sequence (P18054 whole entry, looked up): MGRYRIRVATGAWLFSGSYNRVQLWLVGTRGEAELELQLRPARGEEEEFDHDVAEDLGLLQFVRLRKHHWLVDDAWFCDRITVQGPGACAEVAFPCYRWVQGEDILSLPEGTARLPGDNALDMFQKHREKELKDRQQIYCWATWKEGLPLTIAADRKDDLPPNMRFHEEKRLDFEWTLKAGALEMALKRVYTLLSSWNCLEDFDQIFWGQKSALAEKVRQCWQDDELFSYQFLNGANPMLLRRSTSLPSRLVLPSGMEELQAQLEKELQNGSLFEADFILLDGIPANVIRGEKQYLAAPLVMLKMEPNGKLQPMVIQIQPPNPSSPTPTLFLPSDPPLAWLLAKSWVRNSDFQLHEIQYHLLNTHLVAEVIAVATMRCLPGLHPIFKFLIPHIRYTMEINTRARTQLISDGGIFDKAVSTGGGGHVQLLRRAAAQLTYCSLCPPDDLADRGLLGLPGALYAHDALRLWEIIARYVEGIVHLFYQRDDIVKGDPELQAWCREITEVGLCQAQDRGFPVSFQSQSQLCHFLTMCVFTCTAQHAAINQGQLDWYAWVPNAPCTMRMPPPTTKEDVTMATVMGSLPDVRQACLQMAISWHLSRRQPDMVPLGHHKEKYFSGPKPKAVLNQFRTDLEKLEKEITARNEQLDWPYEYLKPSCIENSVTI
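Purified human 12hLO (150 nM final) in 25 mM Hepes, 0.01% Triton X-100, pH 7.0 was preincubated 15 min at room temperature with compound. Then 40 uM arachidonic acid was added, 30 min. Hydroperoxide was read by Fe-XO absorbance ratio 573/405 nm.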
DT40 TDP1 no CPT = qHTS for Inhibitors of human tyrosyl-DNA phosphodiesterase 1 (TDP1): qHTS in cells in absence of CPT. DT40 Tdp1-/- hTDP1 cells, no CPT, ATP luminescence, 48 h. 420,000 compounds, 15% hits. Potency, µM (highest dose often 46.2 µM), for inactives: at the highest dose activity change, negative = growth inhibition, hits mostly inhibitors; also: potency is read from the fitted curve at half-maximal effect; nearly all actives have a fitted effect of over 55% in size
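Cells were dispensed at 400 per well, compounds added by pin tool, plates incubated ≥48 hr at 37 °C, then CellTiter-Glo added for 30 min at room temperature before luminescence reading. Line: DT40 Tdp1-/- complemented with hTDP1; camptothecin omitted.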
IL1B secr inh = blocks inflammasome-driven IL-1 beta release; activity change, % at 57.5 µM; AID 743279; THP-1 LPS/ATP IL-1B secretion, AlphaLISA, 16 h; active compounds read low; 360,000 compounds, 4.7% hits; in the data active = activity change below about -50%; inconclusive = mostly about -30% to -49%
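THP-1 cells pretreated 1 hr with compounds (up to 57.5 uM final), then stimulated with LPS (250 ng/mL final) plus ATP (1.25 mM final); secreted IL-1B measured by AlphaLISA after 16 hr, decreased signal indicating inhibition.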
HT1080NT lethal = kills 2HG-producing HT-1080-NT fibrosarcoma cells | HT-1080-NT fibrosarcoma viability, CellTiter-Glo ATP luminescence, 48 h | 360,000 compounds, 1.6% hits | Potency, µM (top dose mostly 46.1 µM), inactives show top-dose activity, negative = less viability, hits mostly cytotoxic;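 also: NT is the 2HG producing partner of a matched IDH1 knockdown line; potency is read from the fitted curve at half-maximal effect; 0% = DMSO-treated cells and -100% = media-only wells without cells; nearly all actives have a fitted effect of over 55% in size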
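Luminescent CellTiter-Glo readout after 48 hours of compound exposure at 37 degrees C defined viability of HT-1080-NT cells. Activity was normalized to DMSO wells and cell-free media wells; concentration-response curves were fitted and assigned curve classes.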
* marks the source's active call; other numbers are inactive results; [ ] = remark or other dose. Unless noted, calls follow the shape of the dose curve; as a rule, active = well fitted curve in the direction sought with a large enough effect; inconclusive = small, poorly fitted or top-dose-only effect, or another doubt; inactive = no such curve, though single readings can be large; an effect the other way counts as inactive or inconclusive. Unless noted, % is scaled to controls: 0 for no effect and ±100 for the full control effect.

How did Cc1cc(N2CCNC[C@H]2C)ccc1N1CCN[C@H](C)C1 do in these assays?
ALOX12 inh: 40µM*

What do the screens show for `COc1cc(CCC(=O)N2CCC3(CC2)NCc2ccccc2-n2ccnc23)on1`?
ALOX12 inh: -1%

How did COCCCn1c(N)c(C(=O)Nc2sc3c(c2C(=O)OC)CCCC3)c2nc3ccccc3nc21 do in these assays?
DT40 TDP1 CPT: inconclusive; HT1080 IDH1KD tx: 15%; ALOX12 inh: -6%; DT40 TDP1 no CPT: 18µM*; IL1B secr inh: -72*; HT1080NT lethal: 0%

What do the screens show for `Cc1cccc(C)c1-n1nnnc1C(c1cc2ccccc2o1)N1CCC(n2c(=O)[nH]c3ccccc32)CC1` (stereo not drawn)?
DT40 TDP1 CPT: 1.5µM*; HT1080 IDH1KD tx: inconclusive; ALOX12 inh: -29%; DT40 TDP1 no CPT: 1.3µM*; IL1B secr inh: -23; HT1080NT lethal: inconclusive

What do the screens show for `CCOC(=O)c1ncn2c1CN(C)C(=O)c1cc(N=[N+]=[N-])ccc1-2`?
ALOX12 inh: 182%

How did C=C(COC(=O)CCC(=O)O)CC1CC(O)[C@]2(C)OC3CC4OC5C[C@]6(C)O[C@]7(C)CCC8OC9C[C@]%10(C)OC%11C(C)=CC(=O)OC%11CC%10OC9C[C@@H](C)C8OC7CC6O[C@]5(C)C/C=C\C4OC3CC2O1 (stereo partly drawn) do in these assays?
DT40 TDP1 CPT: 13µM*; HT1080 IDH1KD tx: -10%; DT40 TDP1 no CPT: inconclusive; IL1B secr inh: -5; HT1080NT lethal: -23%

How did CCCOc1ccc(C2SCC(=O)Nc3c2c(C)nn3-c2cccc(C)c2)cc1OC (stereo not drawn) do in these assays?
DT40 TDP1 CPT: 16µM*; ALOX12 inh: inconclusive; DT40 TDP1 no CPT: 21µM*

How did CSc1cc(-c2ccccc2)n(Cc2c(Cl)cccc2Cl)c(=O)c1C#N do in these assays?
DT40 TDP1 CPT: 4.6µM*; HT1080 IDH1KD tx: 8%; ALOX12 inh: 26%; DT40 TDP1 no CPT: 3.3µM*; IL1B secr inh: 0; HT1080NT lethal: 15%

What do the screens show for `CC[C@H]1CN2CC[C@H]1C[C@@H]2CNC(=O)Nc1cccc(C(F)(F)F)c1`?
ALOX12 inh: 22%[176 µM]

What do the screens show for `CN(Cc1ccccc1)C[C@H]1CN2CC[C@H]1C[C@@H]2CNC(=O)Nc1ccccc1`?
ALOX12 inh: -4%[176 µM]

How did Cc1ccccc1S(=O)(=O)N(C)C[C@@H]1OCc2ccccc2-c2c(n(C)c3ccccc23)C(=O)N([C@H](C)CO)C[C@@H]1C do in these assays?
DT40 TDP1 CPT: 16µM*; HT1080 IDH1KD tx: -23%; ALOX12 inh: 7%; DT40 TDP1 no CPT: 21µM*; IL1B secr inh: -9; HT1080NT lethal: -13%

Results for O=C1NC(=O)C(=Cc2ccsc2)C(=O)N1 ?
DT40 TDP1 CPT: 5%; HT1080 IDH1KD tx: 4%; ALOX12 inh: inconclusive; DT40 TDP1 no CPT: 2%; IL1B secr inh: -4; HT1080NT lethal: 4%

How did Cc1cccc(Cn2cccc(C(=O)Nc3cc(C)on3)c2=O)c1 do in these assays?
DT40 TDP1 CPT: -23%; ALOX12 inh: -9%; DT40 TDP1 no CPT: -23%

How did N#Cc1cccc(NC(=O)NC[C@H]2C[C@@H]3CCN2C[C@@H]3CN2CCN(c3ccccc3)CC2)c1 do in these assays?
ALOX12 inh: 5%

Results for CCOc1ccccc1C(=O)N1CCC2(CC1)NCc1ccccc1-n1ccnc12 ?
ALOX12 inh: 66%

How did O=c1c2ccccc2nc(/C=C/c2ccc([N+](=O)[O-])o2)n1-c1ccc(O)cc1 do in these assays?
DT40 TDP1 CPT: 2.3µM*; HT1080 IDH1KD tx: 2.6µM*; ALOX12 inh: -21%; DT40 TDP1 no CPT: 2.3µM*; IL1B secr inh: -88*; HT1080NT lethal: inconclusive

Results for COc1cccc(-n2c(/C=C/c3cccc(C)c3)nc3ccccc3c2=O)c1 ?
DT40 TDP1 CPT: inconclusive; ALOX12 inh: inconclusive; DT40 TDP1 no CPT: 23µM*

Results for COc1ccc(-n2nnnc2C(c2cccs2)N2CCC(n3c(=O)[nH]c4ccccc43)CC2)cc1 (stereo not drawn) ?
DT40 TDP1 CPT: 12µM*; HT1080 IDH1KD tx: inconclusive; ALOX12 inh: -34%; DT40 TDP1 no CPT: 13µM*; IL1B secr inh: -25; HT1080NT lethal: inconclusive

Results for Cn1c(O)c(C(=Nc2ccccc2)SCc2ccc(Cl)cc2)c(=O)n(C)c1=O ?
DT40 TDP1 CPT: 4.6µM*; HT1080 IDH1KD tx: inconclusive; ALOX12 inh: 16µM*; DT40 TDP1 no CPT: 3.3µM*; IL1B secr inh: 15; HT1080NT lethal: inconclusive

Results for O=C(CCn1cccn1)N1C[C@H](c2cccc(F)c2F)[C@@H]2[C@H]1C1CCN2CC1 ?
ALOX12 inh: -31%

How did CC(C)NC(=O)OC[C@H]1C[C@@H]2CCN1C[C@@H]2c1cc(C2CCCCC2)nn1C do in these assays?
ALOX12 inh: -22%[176 µM]

How did COc1cc(OC)c(/C=C2\C(=O)Nc3ccccc32)c(OC)c1 do in these assays?
DT40 TDP1 CPT: 2.6µM*; HT1080 IDH1KD tx: 2.6µM*; ALOX12 inh: -6%; DT40 TDP1 no CPT: 2.6µM*; IL1B secr inh: -2; HT1080NT lethal: inconclusive

How did O=C1C=C2C(=CCOC2O)O1 (stereo not drawn) do in these assays?
DT40 TDP1 CPT: 0.1µM*; DT40 TDP1 no CPT: 0.15µM*

Results for O=c1[nH]c(O)c(N=Nc2ccc(S(=O)(=O)N3CCOCC3)cc2)c(=O)[nH]1 ?
DT40 TDP1 CPT: 28%; HT1080 IDH1KD tx: 24%; ALOX12 inh: inconclusive; DT40 TDP1 no CPT: -6%; IL1B secr inh: -12; HT1080NT lethal: 9%

How did CCOC(=O)[C@]12Cc3cc(OC)ccc3[C@H]1N(C)C(=O)c1ccccc12 do in these assays?
DT40 TDP1 CPT: -27%; HT1080 IDH1KD tx: 14%; ALOX12 inh: -29%; DT40 TDP1 no CPT: inconclusive; IL1B secr inh: inconclusive; HT1080NT lethal: 9%

Bioassay records (PubChem BioAssay)
